Among all 77,000 compounds or so, about 4,600 (6%) were called active. Not shown: some 1% with an inconclusive outcome. This is one part of a sample in which actives are shown more often than they occur. Unmarked numbers belong to inactive results.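 The calls were made as follows: active = mean inhibition above about 93%, with at least 55% of replicates each passing it (limit read from the data, passing the limit was not always enough); inconclusive = only one of those two conditions holds; inactive = neither condition holds.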

The test can be described thus: growth inhibition of T. cruzi in host fibroblasts – cell-based, beta-gal Tulahuen parasites, NIH3T3 host, luminescence, primary screen (AID 624255). As to conditions: T. cruzi beta-gal in NIH3T3, GalScreen luminescence, 90 h; at 8.34 µM; stronger effect = higher value.
The term inhibition denotes the drop in the measured response relative to a control, in per cent. Take `O=C(NCC[C@@H]1CC[C@@H](NC(=O)c2ccccc2F)[C@H](CO)O1)c1ccc2c(c1)OCO2`: the inhibition is 20.7%.
The figure for `CN1C(=O)c2cc(NC(=O)Cc3cccs3)ccc2OC[C@@H]2O[C@@H](CC(=O)N[C@@H]3CCN(Cc4ccccc4)C3)CC[C@H]21` is 50.2%; for `CNC(=O)C[C@H]1CC[C@@H]2[C@@H](COc3ccc(NC(=O)c4ccc(F)c(F)c4)cc3C(=O)N2C)O1` it is -6.57%.
Consider `C[C@H]1CN([C@@H](C)CO)C(=O)c2cccc(NC(=O)Nc3ccccc3)c2O[C@H]1CN(C)S(=O)(=O)c1ccc(F)cc1`, for which the inhibition was -95%.
The figure for `COc1ccc(CN(C)C[C@@H]2OCCCC[C@H](C)Oc3ccc(NC(=O)c4ccccc4)cc3C(=O)N([C@H](C)CO)C[C@H]2C)cc1` is 76.8%; for `CN1[C@H](C(=O)N2CCc3ccccc3C2)[C@@H](CO)[C@@H]2Cn3c(ccc(-c4cncnc4)c3=O)[C@@H]21` it is 79.8%; for `O=C(CN1CCOCC1)N1CCCCN2[C@@H](CO)[C@H](c3ccc(/C=C/c4ccccc4)cc3)[C@@H]2C1` it is 102% (active).
The figure for `C[C@@H]1CN([C@@H](C)CO)C(=O)c2cc(NS(=O)(=O)c3cn(C)cn3)ccc2O[C@@H](C)CCCCO[C@@H]1CN(C)Cc1ccncc1` is -84.1%; for `C[C@@H]1CN([C@H](C)CO)C(=O)c2cc(C3=CCCC3)cnc2O[C@@H]1CN(C)C(=O)Nc1ccc(F)cc1` it is 15.9%; for `C[C@@H]1CCCCO[C@H](CN(C)S(C)(=O)=O)[C@@H](C)CN([C@@H](C)CO)C(=O)c2cc(NC(=O)CCC(F)(F)F)ccc2O1` it is 31.3%.
With `COc1ccc(C#Cc2ccc([C@@H]3[C@@H](CO)N4CCCCN(C(=O)c5ccncc5)C[C@@H]34)cc2)cc1`, the inhibition was 98.5% (active).
The figure for `CO[C@@H]1CC[C@@H]2CCOc3ccc(C#N)cc3C(=O)N(C)C[C@@H](OC)[C@@H](C)C(=O)N(C)C[C@H]1O2` is 26.1%; for `CC=Cc1ccc2n(c1=O)C[C@H]1[C@H](CO)[C@@H](C(=O)NC3CCCC3)N(Cc3ccncc3)[C@@H]21` (mixture of isomers) it is -33.3%; for `CCCNC(=O)[C@@H]1[C@@H](CO)[C@@H]2Cn3c(ccc(/C=C/c4ccccc4)c3=O)[C@H]1N2CCC` it is 59.6%.
The figure for `CCCC#Cc1cnc2c(c1)C(=O)N([C@H](C)CO)C[C@H](C)[C@@H](CN(C)Cc1ccccc1)O2` is 18.3%; for `C[C@@H]1CN([C@H](C)CO)S(=O)(=O)c2ccc(C#CC3CC3)cc2O[C@H]1CN(C)Cc1ccccc1F` it is 81.5%.
The figure for `C[C@H](O)C#Cc1ccc([C@H]2[C@H]3CN(S(=O)(=O)Cc4ccccc4)CCCCN3[C@H]2CO)cc1` is 110% (active).
Take `CCNC(=O)C[C@@H]1CC[C@H]2[C@@H](COc3ccc(NC(=O)c4ccccc4Cl)cc3C(=O)N2C)O1`: the inhibition was 1.97%.
The figure for `C[C@@H](NC(=O)[C@H]1[C@H](CO)[C@H]2Cn3c(cccc3=O)[C@@H]1N2Cc1cccnc1)c1ccccc1` is 50%.
The figure for `CN(C)C(=O)[C@H]1[C@H](CO)[C@H]2Cn3c(ccc(-c4ccc(F)cc4)c3=O)[C@H]2N1C(=O)c1ccccn1` is 32.7%; for `N#Cc1cccc(-c2ccc([C@H]3[C@@H](CO)N4CCCCN(C(=O)Nc5ccccc5)C[C@H]34)cc2)c1` it is 75.3%; for `CN1CCN(C(=O)C[C@@H]2C=C[C@@H](NS(=O)(=O)c3cccc(F)c3)[C@@H](CO)O2)CC1` it is -46.4%.
The figure for `Cc1ccc(S(=O)(=O)Nc2ccc3c(c2)C(=O)N([C@H](C)CO)C[C@@H](C)[C@@H](CN(C)C(=O)CCC(F)(F)F)OCCCC[C@@H](C)O3)cc1` is 47.6%.
Turning to `C[C@H](CO)N1C[C@H](C)[C@H](CN(C)Cc2ccc(C(F)(F)F)cc2)OCCCC[C@H](C)Oc2ccc(NS(=O)(=O)c3ccc(Cl)cc3)cc2C1=O`, the inhibition was 98.6% (active).
The figure for `C[C@H]1CCCCO[C@@H](CN(C)Cc2ccc3c(c2)OCO3)[C@@H](C)CN([C@@H](C)CO)C(=O)c2cc(NC(=O)Nc3ccc(F)cc3)ccc2O1` is 77.3%; for `CCNC(=O)C[C@H]1CC[C@@H](NC(=O)C2CCOCC2)[C@@H](CO)O1` it is 40%.
The figure for `C[C@@H]1CN([C@H](C)CO)C(=O)c2cc(NC(=O)c3ccccc3)ccc2O[C@@H](C)CCCCO[C@H]1CN(C)S(=O)(=O)c1ccccc1` is -19.9%; for `O=C(NC1CCCCC1)[C@@H]1[C@@H](CO)[C@@H]2Cn3c(cccc3=O)[C@@H]2N1C(=O)CC1CC1` it is -9.4%.
The figure for `C[C@@H]1CN([C@@H](C)CO)C(=O)c2cc(C#CC3CCCCC3)cnc2O[C@H]1CN(C)S(=O)(=O)c1ccccc1` is 104% (active).
In the case of `C[C@H]1CN([C@@H](C)CO)S(=O)(=O)c2ccc(C3=CCCC3)cc2O[C@@H]1CN(C)Cc1ccccc1`, the inhibition is 99.6% (active).
Consider `CC=Cc1ccc2n(c1=O)C[C@@H]1[C@@H](CO)[C@H](C(=O)NCC(F)(F)F)N(CCc3ccccc3)[C@H]21` (mixture of isomers), for which the inhibition was 47.7%.
Regarding `O=C(O)C[C@H]1C[C@@H]2c3cc(NC(=O)Nc4ccc(C(F)(F)F)cc4)ccc3O[C@@H]2[C@@H](CO)O1`, the inhibition is -33%.
The figure for `CCCNC(=O)Nc1ccc2c(c1)OC[C@@H](C)N(C(=O)c1ccccc1F)C[C@H](C)[C@@H](OC)CN(C)C2=O` is 52.3%.
The figure for `N#Cc1cccc(-c2ccc3c(c2)[C@H]2[C@H](CCN2Cc2ccc4c(c2)OCO4)[C@@H](CO)N3)c1` is 27.1%; for `O=C(C[C@@H]1CC[C@@H]2[C@H](COC[C@H](O)CN2S(=O)(=O)c2ccc(Cl)cc2)O1)N[C@@H]1CCN(Cc2ccccc2)C1` it is 43.9%.

These data come from PubChem BioAssay AID624255 (Broad Institute, 2012).
